In PubChem BioAssay (Tox21) one finds Potency data, which are given here for seven compounds.

Assay [1] is described as follows: Nuclear factor erythroid 2-related factor 2/antioxidant responsive element (Nrf2/ARE) small molecule agonists: qHTS cell viability counter screen in human keratinocytes (AID 1919968; active means well fitted curve in the direction sought with a large enough effect in the repeat runs; an effect the other way counts as inactive or inconclusive; further: nearly all actives have a fitted effect of over 55% in size). The gist of the method:
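Seed 1,500 KeratinoSens cells per well, then incubate 5 h at 37 C/5% CO2. Add compounds in DMSO and incubate 23 h. Add CellTiter-Fluor, wait 1 h and read fluorescence.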

Assay [2] in a line: Nuclear factor erythroid 2-related factor 2/antioxidant responsive element (Nrf2/ARE) small molecule agonists: luciferase reporter gene qHTS assay in human keratinocytes (AID 1919969). Further: nearly all actives have a fitted effect of over 35% in size. Background: In a reporter assay the amount or activity of a reporter protein is the signal.
A short description of assay [3]: G protein-coupled receptor (GPCR) small molecule agonists, calcium flux assay: HEK293 wild type cell line counter screen (AID 1920065). The gist of the method:
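Counter-screen of the Tox21 10K library for non-specific calcium release: dye-loaded cells received compounds in DMSO and were monitored by kinetic fluorescence (480/540 nm, 3 min). Fifteen concentrations, run in triplicate.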
Background: Calcium flux is commonly read through the fluorescence of an indicator in the cells.

A short description of assay [4]: p53 small molecule agonists, cell-based qHTS assay with human liver microsomes (AID 1963577).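 Further: p53 response element beta-lactamase reporter cells with liver microsomes plus NADPH.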 The gist of the method: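 16 h, 37 C exposure of p53RE-bla cells to compounds with human liver microsomes and NADPH (0.5 mg/mL final each); detection via LiveBLAzer mixture, 2 h dark at room temperature.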
A short description of assay [5]: p53 small molecule agonists, cell-based qHTS assay with rat liver microsomes (AID 1963578). A digest of the protocol: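 With rat liver microsomes and NADPH present (0.5 mg/mL final each), p53RE-bla cells are treated with compound for 16 h at 37 C. LiveBLAzer detection mixture is then applied for 2 h at room temperature in the dark.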
The nature of assay [6]: p53 small molecule agonists, cell-based qHTS assay with human liver microsomes: qHTS cell viability counter screen (AID 1963579). Further: nearly all actives have a fitted effect of over 45% in size. The gist of the method: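 In this multiplexed counter screen, the reporter plates were subsequently treated with CellTiter-Glo so that cell viability, reflected by luminescence, could be recorded for p53RE-bla cells dosed 16 h with compounds under microsomal activation (HLM and NADPH).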
For orientation: In qHTS, concentration-response curves come from the screen itself.

Assay [7] is described as follows: p53 small molecule agonists, cell-based qHTS assay with rat liver microsomes: qHTS cell viability counter screen (AID 1963580). Further: nearly all actives have a fitted effect of over 45% in size. A digest of the protocol: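 p53RE-bla HCT-116 cells (4,000/well) rested 5 h at 37 C, then given Tox21 compounds in DMSO with rat liver microsomes (0.5 mg/mL final) plus NADPH (0.5 mg/mL final) for 16 h at 37 C. Viability read by CellTiter-Glo luminescence after 30 min at room temperature.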

Assay [8] can be described thus: p53 small molecule agonists, cell-based qHTS assay: qHTS cell viability counter screen (AID 1963581). Further: nearly all actives have a fitted effect of over 45% in size. A digest of the protocol: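 Cells: HCT-116 with p53 response element-driven beta-lactamase. Treatment: 16 h, 37 C, compounds in DMSO. Read: CellTiter-Glo luminescence after 30 min RT.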
The nature of assay [9]: p53 small molecule agonists, cell-based qHTS assay (AID 1963582; active means well fitted activation curve with a large enough effect in the signal ratio in the repeat runs, not every such curve was filed as active; the % refers to the signal ratio). A digest of the protocol:
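Quantitative HTS in p53RE-bla cells: after a 5 h settling period, compounds delivered in DMSO were left on cells for 16 h at 37 C, and reporter induction was measured as fluorescence following 2 h substrate loading.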

The target in assay [10] is 5-hydroxytryptamine receptor 2A (Homo sapiens) (UniProt P28223). In words: 5-hydroxytryptamine receptor 2A (HTR2A) small molecule antagonists, cell-based qHTS assay (AID 1963586). Further: nearly all actives have a fitted effect of over 45% in size. Further: potency means the concentration at half of the fitted maximal effect. A digest of the protocol:
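Antagonist-mode intracellular calcium assay: DOI (4 nM) added after 5 min compound pre-incubation at room temperature to dye-loaded HTR2A-CHO cells. Fluorescence followed for 3 min, sampled every second.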

For assay [11] the target is unchanged. In words: 5-hydroxytryptamine receptor 2A (HTR2A) small molecule agonists, cell-based qHTS assay (AID 1963587). Further: nearly all actives have a fitted effect of over 30% in size. A digest of the protocol: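 HTR2A-CHO cells, plated 18 h at 37 C/5% CO2, dye-loaded 1 h at 37 C; compounds in DMSO added by pin tool (agonist mode). Intracellular calcium flux read as kinetic fluorescence on FDSS over 2 min at 1 s intervals.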
For assay [12], the target named is Muscarinic acetylcholine receptor M1 (Homo sapiens) (UniProt P11229). In words: Cholinergic receptor muscarinic 1 (CHRM1) small molecule antagonists, cell-based qHTS assay (AID 1963588). Further: nearly all actives have a fitted effect of over 40% in size. A digest of the protocol:
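CHRM1-CHO calcium-flux assay, antagonist mode. Cells were seeded 18 h, dye-loaded 1 h at 37 C and given compound for 5 min at RT, then acetylcholine was added at 50nM. FDSS fluorescence was read 3 min; 15 concentrations, three runs.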

Assay [13] has the same target. The experiment in a line: Cholinergic receptor muscarinic 1 (CHRM1) small molecule agonists, cell-based qHTS assay (AID 1963589). Further: nearly all actives have a fitted effect of over 35% in size. A digest of the protocol:
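Agonist-mode qHTS in CHO cells stably carrying human muscarinic M1. Intracellular calcium is tracked by fluorescence every second after compound transfer; each compound runs at 15 concentrations in three independent runs.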

Assay [14] can be described thus: cAMP Responsive Elements (CRE) small molecule agonists, cell-based qHTS assay (AID 1963590). The gist of the method: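 Agonist mode qHTS in CRE-bla HEK 293T cells: compounds dosed from DMSO for 3 h at 37 C/5% CO2, followed by LiveBLAzer B/G FRET substrate for 2 h at room temperature.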
A short description of assay [15]: cAMP Responsive Elements (CRE) small molecule antagonists, cell-based qHTS assay (AID 1963591; active means well fitted inhibition curve with a large enough effect in the signal ratio in the repeat runs, not every such curve was filed as active; the % refers to the signal ratio). A digest of the protocol:
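Antagonist mode: test compounds are co-incubated with the adenylyl cyclase activator NKH477 (0.25 uM final) on CRE-bla HEK293T cells for 3 h at 37 °C, followed by LiveBLAzer substrate loading.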

The target in assay [16] is Beta-2 adrenergic receptor (Homo sapiens) (UniProt P07550). The experiment in a line: Adrenergic beta2 receptor (ADRB2) small molecule antagonists, cell-based qHTS assay (AID 1963592). Further: nearly all actives have a fitted effect of over 50% in size. Further: potency means the concentration at half of the fitted maximal effect. A digest of the protocol: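 Cells (CHO, stable ADRB2 overexpression) incubated 18-20hr at 37C; compounds added from DMSO; agonist mix (1nM isoproterenol, 100uM IBMX, 25uM Ro-20-1724) added; 0.5hr RT; d2-cAMP and anti-cAMP-cryptate added; 1hr RT; 665/615 nm read.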
Sequence of Beta-2 adrenergic receptor (Homo sapiens) (P07550 whole entry, looked up): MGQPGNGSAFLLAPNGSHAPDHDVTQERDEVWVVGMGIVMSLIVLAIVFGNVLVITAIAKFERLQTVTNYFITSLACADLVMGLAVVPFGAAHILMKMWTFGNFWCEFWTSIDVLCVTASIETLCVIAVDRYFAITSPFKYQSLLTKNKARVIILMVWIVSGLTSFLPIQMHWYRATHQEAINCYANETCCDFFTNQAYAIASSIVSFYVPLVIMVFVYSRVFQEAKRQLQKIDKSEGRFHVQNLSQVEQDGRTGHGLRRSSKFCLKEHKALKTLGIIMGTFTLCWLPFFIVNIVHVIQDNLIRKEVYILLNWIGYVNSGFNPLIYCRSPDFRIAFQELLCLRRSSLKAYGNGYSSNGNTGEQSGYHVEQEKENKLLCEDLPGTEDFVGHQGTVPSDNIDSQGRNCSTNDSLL

The target in assay [17] is D(2) dopamine receptor (Homo sapiens) (UniProt P14416). In words: Dopamine D2 receptor (DRD2) small molecule agonists, cell-based qHTS assay (AID 1963594). Further: nearly all actives have a fitted effect of over 35% in size. A digest of the protocol: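 HEK293 cells stably expressing DRD2 were cultured 24 h at 37 C, then given Ro20-1724 (0.1 mM final) and compounds for 10 min at room temperature. NKH477 (200nM) was then added for 30 min. cAMP was read by HTRF.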
Sequence of D(2) dopamine receptor (Homo sapiens) (P14416 whole entry, looked up): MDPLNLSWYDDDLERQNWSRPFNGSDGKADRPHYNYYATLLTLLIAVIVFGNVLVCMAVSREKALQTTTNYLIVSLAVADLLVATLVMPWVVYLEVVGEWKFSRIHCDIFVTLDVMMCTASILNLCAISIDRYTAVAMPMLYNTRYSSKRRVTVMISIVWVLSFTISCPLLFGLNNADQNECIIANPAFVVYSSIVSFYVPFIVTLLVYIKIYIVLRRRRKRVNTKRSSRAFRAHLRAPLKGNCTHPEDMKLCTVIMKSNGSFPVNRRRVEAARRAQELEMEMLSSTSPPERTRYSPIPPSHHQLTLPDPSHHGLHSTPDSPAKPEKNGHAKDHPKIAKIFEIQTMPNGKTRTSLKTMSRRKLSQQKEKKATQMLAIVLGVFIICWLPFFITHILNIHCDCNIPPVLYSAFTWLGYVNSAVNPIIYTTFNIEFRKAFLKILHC

Assay [18] shares this target. The experiment in a line: Dopamine D2 receptor (DRD2) small molecule antagonists, cell-based qHTS assay (AID 1963595; active means well fitted inhibition curve with a large enough effect in the signal ratio in the repeat runs, with a control signal flat; the % refers to the signal ratio). A digest of the protocol:
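Readout: HTRF cAMP, cAMP-d2 competing with cellular cAMP for anti-cAMP cryptate, read after 1 h. Cells: DRD2-HEK293. Conditions: 0.1 mM Ro20-1724, 12 nM quinpirole, 200 nM NKH477, 30 min RT.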

Assay [19] deals with KiSS-1 receptor (Homo sapiens) (UniProt Q969F8). The experiment in a line: Human kisspeptin (KISS1R) small molecule agonists, calcium flux assay in KISS1R-HEK293 cells (AID 1920064; active means well fitted curve in the direction sought with a large enough effect in the repeat runs; an effect the other way counts as inactive or inconclusive). A digest of the protocol: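 Cells plated and incubated 18 h; dye added, 1 h at 37 C; compounds in DMSO pinned in; signal read at 480/540 nm every second for 3 min. Each compound tested at 15 concentrations in triplicate.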
Sequence of KiSS-1 receptor (Homo sapiens) (Q969F8 whole entry, looked up): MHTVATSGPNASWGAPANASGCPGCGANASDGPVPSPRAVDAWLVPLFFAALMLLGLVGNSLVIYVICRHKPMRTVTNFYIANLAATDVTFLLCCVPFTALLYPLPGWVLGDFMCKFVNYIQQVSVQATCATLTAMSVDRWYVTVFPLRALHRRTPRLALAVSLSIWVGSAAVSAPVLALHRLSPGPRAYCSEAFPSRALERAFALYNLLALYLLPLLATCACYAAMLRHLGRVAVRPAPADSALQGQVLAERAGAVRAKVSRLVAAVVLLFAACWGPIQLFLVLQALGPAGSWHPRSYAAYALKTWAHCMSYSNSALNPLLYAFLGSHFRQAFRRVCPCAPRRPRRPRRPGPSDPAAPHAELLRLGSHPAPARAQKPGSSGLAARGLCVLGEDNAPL

The target of assay [20] is Beta-2 adrenergic receptor (Homo sapiens) (UniProt P07550). In words: Adrenergic beta2 receptor (ADRB2) small molecule agonists, cell-based qHTS assay (AID 1963593).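 Further: CHO cells stably overexpressing human ADRB2.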 A digest of the protocol: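 CHO cells stably over-expressing ADRB2 were plated overnight at 37C, then dosed with compounds plus a stimulation mix containing 100uM IBMX and 25uM Ro-20-1724 for 0.5hr at room temperature. cAMP was measured by HTRF competition, 1hr.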

Several values for one entry are separate records, joined by “and”; a condition that tells them apart may be missing. Identical values can stand only once. Records with an inconclusive call do not appear. Some compounds were tested as several samples or in several runs, with calls that do not always agree. Activity calls are given as the source filed them. Unless noted, the call rests on the fitted dose curve.

Sequence of 5-hydroxytryptamine receptor 2A (Homo sapiens) (P28223 whole entry, looked up): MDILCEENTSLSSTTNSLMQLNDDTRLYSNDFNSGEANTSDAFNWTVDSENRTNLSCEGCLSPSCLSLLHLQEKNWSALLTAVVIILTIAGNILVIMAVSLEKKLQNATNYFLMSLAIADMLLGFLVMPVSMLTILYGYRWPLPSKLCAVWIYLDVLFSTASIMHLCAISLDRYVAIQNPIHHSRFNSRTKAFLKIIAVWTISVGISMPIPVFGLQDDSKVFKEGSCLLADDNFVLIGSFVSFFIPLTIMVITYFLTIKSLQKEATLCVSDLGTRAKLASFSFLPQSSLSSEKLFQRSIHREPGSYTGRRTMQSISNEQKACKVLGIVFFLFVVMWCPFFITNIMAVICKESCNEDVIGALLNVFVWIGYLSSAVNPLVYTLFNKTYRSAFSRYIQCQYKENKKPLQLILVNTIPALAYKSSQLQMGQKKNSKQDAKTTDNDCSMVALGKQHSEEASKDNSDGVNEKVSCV
Sequence of Muscarinic acetylcholine receptor M1 (Homo sapiens) (P11229 whole entry, looked up): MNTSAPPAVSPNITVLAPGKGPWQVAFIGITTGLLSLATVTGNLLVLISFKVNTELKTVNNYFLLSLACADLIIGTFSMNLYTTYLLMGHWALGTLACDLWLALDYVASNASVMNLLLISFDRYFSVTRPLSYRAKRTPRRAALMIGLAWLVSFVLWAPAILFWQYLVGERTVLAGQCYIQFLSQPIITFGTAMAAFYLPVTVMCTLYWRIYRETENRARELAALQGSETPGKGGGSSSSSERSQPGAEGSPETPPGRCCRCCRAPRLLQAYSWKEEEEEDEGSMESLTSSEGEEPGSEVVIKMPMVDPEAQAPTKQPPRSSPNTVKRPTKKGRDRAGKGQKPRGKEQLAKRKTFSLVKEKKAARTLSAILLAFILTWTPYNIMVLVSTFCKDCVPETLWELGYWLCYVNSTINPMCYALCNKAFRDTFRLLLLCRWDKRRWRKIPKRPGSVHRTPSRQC

With `c1ccc2c(c1)ccc1ccccc12`, the Potency entry in [1], in [2], in assay [3], in assay [4], in assay [5] and in assay [6] was “inactive” each time. The Potency entry in assay [7], in assay [8], in assay [9], in assay [10], in [11] and in assay [12] was “inactive” in each case. The Potency entry in assay [13], in assay [14], in assay [15], in [16], in assay [17] and in [18] was “inactive” throughout.

Regarding `O=C1CCc2ccccc2O1`, the Potency result in assay [1], in assay [19], in assay [3], in assay [4], in assay [5] and in [6] was “inactive” in each case. Further, the Potency entry in [7], in assay [8], in [9], in assay [10], in assay [12] and in assay [13] was “inactive” each time. Further, the Potency entry in [15], in assay [16], in assay [20] and in assay [17] was “inactive” throughout.

`O=c1c(O)c(-c2ccc(O)c(O)c2)oc2cc(O)cc(O)c12`: the Potency entry in assay [1], in assay [19], in assay [3], in assay [4], in assay [5] and in assay [6] was “inactive” in each case. The Potency result in assay [7], in assay [8], in [9], in assay [10], in [11] and in assay [12] was “inactive” throughout. Moreover, the Potency entry in assay [15], in assay [16], in assay [20], in assay [17] and in assay [18] was “inactive” in each case.

Take `O=C(O)Cc1c[nH]c2ccccc12`: the Potency entry in assay [1], in [2], in [3], in assay [4], in assay [5] and in [6] was “inactive” in each case. For the same compound, the Potency result in assay [7], in [8], in assay [9], in [10], in assay [11] and in assay [12] was “inactive” in each case. For the same compound, the Potency result in assay [13], in assay [14], in assay [15], in assay [16], in assay [20] and in assay [17] was “inactive” each time. For the same compound, the Potency entry in assay [18] was “inactive”.

In the case of `O=C(OCCOCCOC(=O)c1ccccc1)c1ccccc1`, the Potency result in assay [1], in [2], in assay [3], in assay [4], in [5] and in assay [6] was “inactive” in each case. Besides, the Potency entry in assay [7], in assay [8], in [9], in [11], in assay [13] and in assay [14] was “inactive” in each case. For the same compound, the Potency result in [15] and in assay [17] was “inactive” throughout. Further, the Potency result in assay [10] was “inactive and 7.5 nM (active)”.

In the case of `COC(=O)c1cccc(C(=O)OC)c1`, the Potency entry in assay [1], in [2], in [19], in assay [4], in assay [5] and in [6] was “inactive” in each case. Further, the Potency entry in [7], in [8], in assay [9], in assay [10], in assay [11] and in assay [12] was “inactive” in each case. For the same compound, the Potency result in [13], in assay [14], in assay [15], in [20], in assay [17] and in assay [18] was “inactive” in each case. Further, in assay [16], the Potency entry was “inactive and 15.4 µM (active)”.

With `CCCCCCCCO`, the Potency entry in [1], in assay [19], in assay [3], in [4], in [5] and in assay [6] was “inactive” throughout. Further, the Potency entry in assay [7], in assay [8], in [9], in assay [11], in [12] and in assay [14] was “inactive” each time. Besides, the Potency entry in assay [15], in assay [16], in assay [20], in [17] and in [18] was “inactive” each time.
